Results reported in the supplement of paper PMC12645437, “Orthogonal IMiD-Degron Pairs Induce Selective Protein Degradation in Cells” (ACS Chemical Biology, 2025).
In all, about 8,300 sequences were measured (“log2 fold change of degron read counts, EGFP-low vs EGFP+ sorted cells (limma voom), compound-induced degradation”: median about -1.1, highest 2% from about 3.2 on). Many of the other results were omitted from the sample, so the highest values are more common in it than they were.

Target: T1, CRBN, Q96SW2
T1 chain: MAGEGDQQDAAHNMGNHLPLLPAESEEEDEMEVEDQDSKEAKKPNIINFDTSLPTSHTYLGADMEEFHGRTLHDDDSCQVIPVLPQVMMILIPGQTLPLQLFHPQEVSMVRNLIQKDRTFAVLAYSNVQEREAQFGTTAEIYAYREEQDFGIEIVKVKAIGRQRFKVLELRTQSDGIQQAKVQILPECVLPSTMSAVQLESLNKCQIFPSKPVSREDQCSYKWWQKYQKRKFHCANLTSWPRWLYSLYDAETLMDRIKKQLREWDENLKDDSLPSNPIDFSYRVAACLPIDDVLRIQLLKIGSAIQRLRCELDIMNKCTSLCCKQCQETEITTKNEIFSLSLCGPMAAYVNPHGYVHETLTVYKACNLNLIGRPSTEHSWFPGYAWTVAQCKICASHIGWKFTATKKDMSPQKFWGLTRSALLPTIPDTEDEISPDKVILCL
Assay: log2 fold change of degron read counts, EGFP-low vs EGFP+ sorted cells (limma voom), compound-induced degradation; higher = more compound-induced degradation of the degron-EGFP fusion; degrons are variants of IKZF1/3 zinc finger 2; compound dose not given here
Settings: Jurkat, 18 h

[1] = compound: compound 19 (5-tert-butyl-thalidomide)
[2] = compound: compound 22 (5-morpholino-thalidomide)
[3] = compound: compound 33 (diphenyl IMiD analogue)
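Note: pooled lentiviral library of zinc finger degron-EGFP fusions in mCherry-positive Jurkat cells, FACS-sorted after compound exposure, with degron abundance counted by next-generation sequencing.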

Sequence: FQCNQCGREFTQKGNLLRHIKL [46F_47Q_49N_50Q_52G_53R_54E_55F_67L_, Q9UKT9]
- log2 fold change of degron read counts [1]: -3.47
- log2 fold change of degron read counts [2]: -3.04
- log2 fold change of degron read counts [3]: -3.68
- log2 fold change of degron read counts (compound: thalidomide): -2.95

Sequence: FDCEQCGACFTQKGNLLRHIKL [46F_47D_49E_50Q_52G_53A_54C_55F_67L_, Q9UKT9]
- log2 fold change of degron read counts [1]: -1.94
- log2 fold change of degron read counts [2]: -2.86
- log2 fold change of degron read counts [3]: -2.08
- log2 fold change of degron read counts (compound: thalidomide): -2.3

Sequence: FGCDICGAAFTQKGNLLRHIKL [46F_47G_49D_50I_52G_53A_54A_55F_67L_, Q9UKT9]
- log2 fold change of degron read counts [1]: 1.51
- log2 fold change of degron read counts [2]: 0.584
- log2 fold change of degron read counts [3]: 0.961
- log2 fold change of degron read counts (compound: thalidomide): -0.234

Sequence: LLCPICGFPCTQKGNLLRHIKL [46L_47L_49P_50I_52G_53F_54P_55C_67L_, Q9UKT9]
- log2 fold change of degron read counts [1]: -0.669
- log2 fold change of degron read counts [2]: 1.1
- log2 fold change of degron read counts [3]: 1.61
- log2 fold change of degron read counts (compound: thalidomide): 2.14

Sequence: FDCNQCGATFTQKGNLLRHIKL [46F_47D_49N_50Q_52G_53A_54T_55F_67L_, Q9UKT9]
- log2 fold change of degron read counts [1]: -2.56
- log2 fold change of degron read counts [2]: -3.15
- log2 fold change of degron read counts [3]: -3.02
- log2 fold change of degron read counts (compound: thalidomide): -2.62

Sequence: FWCPICGHRFTQKGNLLRHIKL [46F_47W_49P_50I_52G_53H_54R_55F_67L_, Q9UKT9]
- log2 fold change of degron read counts [1]: -0.606
- log2 fold change of degron read counts [2]: 0.31
- log2 fold change of degron read counts [3]: -0.595
- log2 fold change of degron read counts (compound: thalidomide): -0.478

Sequence: LACNQCGFFCTQKGNLLRHIKL [46L_47A_49N_50Q_52G_53F_54F_55C_67L_, Q9UKT9]
- log2 fold change of degron read counts [1]: -0.913
- log2 fold change of degron read counts [2]: -1.22
- log2 fold change of degron read counts [3]: -1.37
- log2 fold change of degron read counts (compound: thalidomide): -0.847

Sequence: FHCEICGRPFTQKGNLLRHIKL [46F_47H_49E_50I_52G_53R_54P_55F_67L_, Q9UKT9]
- log2 fold change of degron read counts [1]: 1.69
- log2 fold change of degron read counts [2]: 0.386
- log2 fold change of degron read counts [3]: 0.306
- log2 fold change of degron read counts (compound: thalidomide): -0.468
